# Measured values published in PubChem BioAssay (Tox21).
# Records with an inconclusive call do not appear. A call without a number means that no potency is given here. Unmarked numbers belong to inactive results. Active and inactive are the calls of the source. The call rests on the fitted dose curve; in most records, active means well fitted cell-killing curve with a large enough effect in the repeat runs; inconclusive means weak or mixed curves, or effect the other way; inactive means flat fitted curve, though single readings scatter.
# Test: qHTS assay to identify small molecule antagonists of the constitutive androstane receptor (CAR) signaling pathway - cell viability counter screen (AID 1224837); further: nearly all actives have a fitted effect of over 45% in size
# Conditions: HepG2-CYP2B6-hCAR viability, CellTiter-Fluor, 23 h, co-treated with 50 nM CITCO; series mostly up to 92.4 µM; activity change, negative = cytotoxicity: at the top concentration
# Text: National Center for Advancing Translational Sciences [NCATS]
# NIH Chemical Genomics Center [NCGC]
# U.S. Environmental Protection Agency [EPA]
# National Institutes of Environmental Health Sciences [NIEHS]
# National Toxicology Program [NTP]
# U.S. Food and Drug Administration [FDA]
# The constitutive androstane receptor (CAR) is a nuclear receptor which regulates multiple drug metabolizing enzymes (DMEs) and transporters. Activating CAR will generally increase the transcription and subsequent translation of CYP2B6 and CYP3A4. These two DMEs represent about 50% of the drug metabolizing potential in the body. When CAR is deactivated, the metabolizing potential in the body will decrease, subsequently increasing the toxicity in the body or lowering the therapeutic potential of a pro-drug. Recently, there have also been studies performed indicating CARs role in energy metabolism and cancer therapy. Therefore, inhibiting CARs activity could have a potential effect on diabetes and cancer. Identifying environmental toxins and compounds which modulate CAR, through the use of the Tox21 10K compound collection, will be an important step in determining the toxicity and potential therapeutic effects these factors will have on the human body. To differentiate true CAR antagonists from cytotoxic substances, the assay is multiplexed with a cell viability assay.
# Tox21 Assay Protocol Summary:
# A double-stable (hCAR and CYP2B6-2.2kb) transfected cell line, derived from human hepatoma (HepG2) cells, was utilized for the duration of the quantitative high-throughput screens. The HepG2-CYP2B6-hCAR cells were dispensed at 2500 cells/4 uL/well in 1536-well white solid bottom plates using a Multidrop Combi. After the assay plates were incubated at 37 C/5% CO2 for 4 hrs, 23 nL of compounds at 15 concentrations (from 5-48 columns) or positive control (from 1 to 4 columns) were transferred to the assay plates using a Pintool station. One uL of CITCO (final concentration = 50 nM) was added, using a Flying Reagent Dispenser, inside each well. After a 23 hr incubation period at 37 C/5% CO2, 1 uL of CellTiter-Fluor reagent was added into each well of the assay plates using a Flying Reagent Dispenser. The fluorescence intensity in the plates was then measured using a ViewLux plate reader.
# Potency means the concentration at half of the fitted maximal effect.
SMILES,Potency,"activity change, negative = cytotoxicity"
COc1cc(Cc2cnc(N)nc2N)cc(OC)c1OC,inactive,–
C#CCN(C)Cc1ccccc1,inactive,–
Cc1cccc(O)c1,inactive,–
O=C(CC(C(=O)OC1CCCCC1)S(=O)(=O)O)OC1CCCCC1 (stereo not given),inactive,–
CCCCC(CC)COC(=O)CS (stereo not given),inactive,–
CN(C)CCOCCN(C)C,inactive,–
CC(=O)c1ccccc1,inactive,–
O=C=NCCCCCCN=C=O,–,3%
c1ccc(OCCOc2ccccc2)cc1,inactive,–
CCCCCCCCCCCCCCCO,inactive,–
Cc1cnc(C(=O)NCCc2ccc(S(=O)(=O)NC(=O)NC3CCCCC3)cc2)cn1,inactive,–
OCC(CO)(CBr)CBr,inactive,–
C#C[C@]1(O)CC[C@H]2[C@@H]3CCC4=CC(=O)CC[C@@H]4[C@H]3CC[C@@]21C,inactive,–
CC(=O)CC(=O)Nc1ccccc1C,inactive,–
CN(C)CCCN,inactive,–
CC(=O)OCC(=O)[C@@]12N=C(C)O[C@@H]1C[C@H]1[C@@H]3CCC4=CC(=O)C=C[C@]4(C)[C@H]3[C@@H](O)C[C@@]12C,inactive,–
C=C(C)C(=O)OCCOCCOCCOC(=O)C(=C)C,inactive,–
O=c1[nH]nnc2ccccc12,inactive,–
C[C@H]1C[C@H]2[C@@H]3CCC4=CC(=O)C=C[C@]4(C)[C@@]3(F)[C@@H](O)C[C@]2(C)[C@@]1(O)C(=O)CO,inactive,–
CC(C)(N)CO,inactive,–

SMILES,Potency,"activity change, negative = cytotoxicity"
c1ccc2c(c1)ccc1ccccc12,inactive,–
CC(O)COCC(C)O (stereo not given),inactive,–
O=C(O)c1cc(O)c(O)c(O)c1,–,-1.3% [at 42.5 µM]
CC1=C(C)S(=O)(=O)CCS1(=O)=O,inactive,–
CC(=O)Nc1ccccc1,inactive,–
O=C(O)CC(C(=O)O)C(CC(=O)O)C(=O)O (stereo not given),inactive,–
C=C(C)C(=O)Nc1ccc(Cl)c(Cl)c1,inactive,–
CCCC(C)=O,inactive,–
O=P(OC(CCl)CCl)(OC(CCl)CCl)OC(CCl)CCl,–,-15.8%
C[Si](O[Si](C)(C)C)O[Si](C)(C)C,inactive,–
CCCCCCCCCC,inactive,–
CCCCN(CCCC)CCCC,inactive,–
COc1ccc(Cl)cc1C(=O)NCCc1ccc(S(=O)(=O)NC(=O)NC2CCCCC2)cc1,inactive,–
Cc1cc(C)c(C)cc1C,inactive,–
CCCCCC1=CCCC1=O,inactive,–
c1c[nH]cn1,inactive,–
CC1CCC(C(C)C)C(O)C1 (stereo not given),inactive,–
COS(C)(=O)=O,inactive,–
Nc1cc([N+](=O)[O-])ccc1O,30.6 µM (active),–
CCCCCCCCCCCCS,inactive,–
